High-throughput results as filed in PubChem BioAssay.
A selection: hits, their analogues and other compounds. The true share with any hit is near 1.4%.
MEX-5 binding: MEX-5 zinc finger RNA-binding disruptors – biochemical, C. elegans, fluorescence polarization, MLPCN library, primary screen | Zinc finger protein mex-5 (Caenorhabditis elegans), Q9XUB2 | MEX-5/FITC-TCR2 RNA binding; active compounds read low | activity score (negative = inhibition of binding), % at 10 µM | actives 0.38% (n = 300,000) | AID 1832, 2009;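 active means inhibition past about -25% in most replicates, and total fluorescence under double the plate's negative control median, limit read from the data; inconclusive means replicates evenly split on the limit, or fluorescence at least double controls; inactive means too little inhibition in most replicates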
MCL1-BIM inh: inhibitors of MCL1 binding to BIM-BH3, primary screen, biochemical, fluorescence polarization; GST-MCL1 / FITC-Bim-BH3 fluorescence polarization; actives 0.68% (n = 320,000); inhibition, % at 10.9 µM; AID 2057, 2009;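 active means inhibition above the mean inhibition of all tested compounds plus 3 SD, set per campaign, cut at about 40% in these data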;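 further: higher means more loss of mP so more displacement of Bim peptide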
Bcl-xL primary: inhibitors of human Bcl-xL, primary screen, biochemical, fluorescence polarization, HTS; actives 0.7% (n = 320,000); inhibition, % at 10.9 µM; AID 2129, 2009; GST-Bcl-xL / FITC-Bim BH3 peptide fluorescence polarization; Bcl-2-like protein 1 (Homo sapiens), Q07817;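 active means inhibition above the mean of all tested compounds plus 3 SD, cutoff set per campaign, cut at about 30% in these data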;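 further: inhibitors lower millipolarization by displacing the labeled peptide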
GLD-1 RNA inh: GLD-1/TGE RNA complex disruptors, primary screen, biochemical, fluorescence polarization | inhibition, % at 5.96 µM | actives 0.44% (n = 320,000) | purified GLD-1 + fluorescein TGE RNA;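 active means percent inhibition above a per-plate cutoff, the plate mean of test compounds plus 3 SD, cut at about 30% in these data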
Target sequence (Q17339 whole entry, looked up): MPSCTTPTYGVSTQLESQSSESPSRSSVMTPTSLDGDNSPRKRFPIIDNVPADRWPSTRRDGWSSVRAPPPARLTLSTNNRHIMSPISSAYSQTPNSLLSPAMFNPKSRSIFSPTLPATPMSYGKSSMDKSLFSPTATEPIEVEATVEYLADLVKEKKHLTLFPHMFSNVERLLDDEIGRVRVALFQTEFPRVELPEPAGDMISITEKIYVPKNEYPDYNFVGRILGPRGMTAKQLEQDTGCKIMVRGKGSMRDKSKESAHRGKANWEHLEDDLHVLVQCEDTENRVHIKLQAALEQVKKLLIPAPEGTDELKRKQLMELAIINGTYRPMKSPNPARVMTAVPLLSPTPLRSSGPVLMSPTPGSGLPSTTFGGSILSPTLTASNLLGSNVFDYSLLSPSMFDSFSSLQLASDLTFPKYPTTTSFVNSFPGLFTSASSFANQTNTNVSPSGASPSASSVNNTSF
E coli Lon inh: inhibitors of E. coli Lon protease, primary screen, biochemical, fluorescence polarization; AID 602123, 2011; actives 0.42% (n = 360,000); purified E. coli Lon protease; P0A9M0; inhibition, % at 7.94 µM; in the data active means inhibition above about 13%, passing the limit was not always enough
BCLXL inh confirm: Bcl-xL inhibitors blocking Bim BH3 binding, confirmation, counter-screen for MCL1 inhibitor project, biochemical, fluorescence polarization; shares compounds with MCL1-BIM inh; GST-Bcl-xL / FITC-Bim BH3 peptide FP binding; inhibition, % at 10.9 µM; actives 54% (n = 1,700); AID 2166, 2009;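 active means inhibition above a cutoff equal to the mean inhibition of all tested compounds plus 3 SD, cut at about 30% in these data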
MCL1 inh confirm: inhibitors of MCL1 binding to BIM-BH3, confirmation, biochemical, fluorescence polarization, triplicate; inhibition, % at 10.9 µM; actives 61% (n = 1,700); shares compounds with MCL1-BIM inh; GST-MCL1 / FITC-Bim-BH3 fluorescence polarization;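 active means inhibition above the average of all tested compounds plus 3 SD, cut at about 40% in these data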
A number is an active result; 0 = inactive; ? = inconclusive; - = no result shown; + = active, no number.

SMILES	MEX-5 binding	MCL1-BIM inh	Bcl-xL primary	GLD-1 RNA inh	E coli Lon inh	BCLXL inh confirm	MCL1 inh confirm
O=Cc1cccc(OC(=O)/C=C/c2ccco2)c1	0	50	0	0	0	0	52
Cc1cc(N)ccc1-n1c(C)ccc1C	0	0	0	0	0	-	-
COc1cccc(CN2C(=NC(=O)C3CCCO3)SC3CS(=O)(=O)CC32)c1 (stereo unspecified)	-	-	-	-	0	-	-
CC1CCN(C(=O)Cn2nnc(-c3ccccc3)n2)CC1	0	45	0	0	0	0	0
CC1(C(=O)NS(=O)(=O)c2ccc(Cl)cc2)CCN1C(=O)Cc1ccccc1Cl (stereo unspecified)	-	-	-	-	0	-	-
O=C(O)c1cc(-c2ccc(/C=C3\NC(=O)N(c4ccccc4)C3=O)o2)ccc1Cl	0	0	0	0	0	-	-
CCN(CC)CCSc1nnc2c3cc(C)ccc3n(Cc3ccccc3)c2n1	0	0	0	0	0	-	-
CC(C)N1CC=C2C(C#N)=C(N)C(C#N)(C#N)[C@H](c3ccoc3)[C@H]2C1	?	183	158	85	-	78	100
O=C(O)c1ccc(Nc2ccc([N+](=O)[O-])c3nonc23)cc1	0	-	-	-	0	-	-
Cc1ccc(N=Nc2[nH]c3ccccc3c2O)cc1	-61	109	101	67	0	83	81
CC(C)c1ccc(CC(=O)N2CCC2(C)C(=O)Nc2ccc3c(c2)OCCO3)cc1 (stereo unspecified)	-	-	-	-	0	-	-
Nc1cc(Cl)cc2c1-c1ccc(Cl)cc1C2	-	-	-	-	0	-	-
CC(C)C1Cc2c(C#N)c(N)sc(=S)c2CO1 (stereo unspecified)	0	64	67	66	0	0	0
Cc1nnc(Cc2ccco2)c2n[nH]c(C)c12	-	-	-	-	0	-	-
Cc1ccc(NC(=S)Nc2ccc3nc(-c4ccccn4)c(-c4ccccn4)nc3c2)cc1C	-	151	122	103	120	61	62
CN(C)CCCNC(=O)c1cccc(-c2cnc3cccnn23)c1	-	-	-	-	0	-	-
Oc1ccc(/C=N/Nc2ccnc3cc(Cl)ccc23)c(O)c1O	0	54	0	0	0	33	0
Cc1ccccc1Nc1cc2ccccc2c(=O)[nH]1	0	81.0	82.1	49.9	0	85.0	93.3
c1ccc(COc2ncnc3c2ncn3CCCNC2CCN(Cc3ccccc3)CC2)cc1	-	-	-	-	0	-	-
Cc1ccc2[nH]c3c(c2c1)CN(C(=O)CN1CC(C)OC(C)C1)CC3 (stereo unspecified)	-	61.6	60.6	0	0	51.0	59.7
CCCc1nc(SC2CCCC2)c2c(=O)n(C)c(=O)n(C)c2n1	0	+	0	0	0	0	0
Cc1cccc(C)c1NC(=O)CN1CCN(c2ccc(C(F)(F)F)cn2)CC1	-	-	-	-	0	-	-
CCCCCCCCN1C(=O)[C@H](CC(=O)NCCCN2CCCC2=O)C[C@@]2(C(=O)OC)CCCCC=C12	-	-	-	-	0	-	-
O=C(CCc1ccccc1)Oc1ccccc1[N+](=O)[O-]	0	73.2	0	0	-	0	0
Oc1cccc(O)c1O	-	63	0	0	-	0	42
SMILES	MEX-5 binding	MCL1-BIM inh	Bcl-xL primary	GLD-1 RNA inh	E coli Lon inh	BCLXL inh confirm	MCL1 inh confirm
CCC(=O)N1CCN(c2ccc(NC(=O)c3cccs3)cc2)CC1	0	42	0	0	0	0	0
COc1ccc(-c2cc3c(=O)n(CC(=O)NCc4cccnc4)ncn3n2)cc1	0	0	0	0	0	-	-
C/C(=N/NC(=O)c1cc2ccccc2cc1O)C1C(=O)c2ccccc2C1=O	0	41	0	0	0	0	41
CC1=C(C(=O)N(C(C)C)C(C)C)CC(CC(=O)NC2CCCCC2)C(=O)N1Cc1ccc(C(C)(C)C)cc1 (stereo unspecified)	-	-	-	-	0	-	-
C=CC1=C2C=C(C3CC3)N(CC3CC3)C=C2C(=O)C(C)(OC(=O)c2ccco2)C1=O (stereo unspecified)	0	0	0	0	0	-	-
CN(C)c1nc(-c2cn(CCC#N)c3ccccc23)cs1	0	69	65	34	0	34	49
CCOC(=O)c1c[nH]c2nc(C)ccc2c1=O	-47	85	78	61	0	70	89
COc1cc(N)c(Cc2nccc3cc(OC)c(OC)cc23)cc1OC	0	121	115	0	0	0	0
O=c1ccc2cc3c([nH]c4ccc(Br)cc43)oc-2c1O	-79	85	46	0	0	0	69
CCOc1ccc(N2C(=O)C3Sc4[nH]c(=O)sc4C(/C=C/c4ccccc4)C3C2=O)cc1 (stereo unspecified)	0	41.9	57.4	41.5	0	0	0
Cc1cc(C)c2cc3c(ccn3C3OC[C@H](O)[C@H](O)[C@H]3O)cc2n1 (stereo partly specified)	0	100	88	0	0	72	86
CC(C)C[C@H](NC(=O)C1CC(=O)N(c2ccc3c(c2)OCO3)C1)C(=O)NC1CCCC1 (stereo partly specified)	0	56	56	38	0	49	59
c1coc(-c2cc3nc(NCc4ccc5c(c4)OCO5)ccn3n2)c1	-	-	-	-	0	-	-
O=C(CN1CCSC1=O)N1CCN(S(=O)(=O)c2ccc(Cl)cc2)CC1	-	0	0	0	0	-	-
O=C(/C=C/c1ccc(Cl)c([N+](=O)[O-])c1)Nc1ccc(NC(=O)c2ccco2)cc1	0	-	-	-	0	-	-
O=C(NCCO)c1ccc(Cl)c(Cl)c1	0	0	0	0	0	-	-
O=C(/C=C/c1ccc(Cl)c([N+](=O)[O-])c1)Nc1ccc(N2CCCC2)cc1	0	47	0	0	0	0	43
O=C(O)/C(=C\c1ccc(Cl)c([N+](=O)[O-])c1)c1ccc(S(=O)(=O)N2CCCCC2)s1	0	0	0	0	0	-	-
CC(C)OCCCn1c(=NC(=O)c2cccs2)c(C#N)cc2c(=O)n3ccccc3nc21	?	114	106	58	0	0	0
COc1ccc(Cl)cc1N(CC(=O)N1CCC(C)CC1)S(C)(=O)=O	0	65.3	0	0	0	0	0
COc1cc2cc(CN(Cc3nnnn3Cc3ccco3)C3CCCCC3)c(=O)[nH]c2cc1OC	0	60	47	0	0	0	0
Cn1c(=O)[nH]c2cc(Cl)cnc21	-32	73	65	44	0	59	69
COc1cc2[nH]c(=S)nc(NCc3ccccc3)c2cc1OC	0	0	0	0	0	-	-
O=C(CCc1ccccc1)Nc1ccccc1[N+](=O)[O-]	0	0	0	0	0	-	-
NS(=O)(=O)c1cc(Br)c2c(c1)S(=O)(=O)NCN2	-	-	-	-	0	-	-
